In ChEMBL document CHEMBL3433997, “St. Jude Leishmania screening dataset” (2016):

These compounds were tested against Hexose transporter 1 (Plasmodium falciparum) (UniProt O97467) (assay: ST_JUDE_LEISH: Cytotoxicity at 2uM final concentration against transgenic Leishmania Mexicana promastigotes LmPfHT that are glucose transport deficient and complemented with the Plasmodium falciparum hexose transporter. Activity is measured by DNA content using SYBR green in vitro).
Assay type: functional

Structure (SMILES)	inhibition
CCCc1cc(NC2CCN(C)CC2)nc(Nc2cccc(OC)c2)n1	6.18%
CS(=O)(=O)Cc1ccc(Nc2nccc(NC3CCN(c4nccc(C(F)(F)F)n4)CC3)n2)cc1	1.41%
OCCNc1nc(Nc2ccc(F)cc2)nc2ccccc12	3.35%
N#Cc1ccc(C=Cc2nccc3c2[nH]c2ccccc23)cc1	9.49%
O=C(Nc1ccc(OC2CCN(Cc3ccsc3)CC2)c(Cl)c1)c1cccs1	2.38%
CC(C)NC(C)(C)CN(Cc1ccc(-c2ccc(C(F)(F)F)cc2)cc1)C(=O)Cn1c(CCc2cccc(F)c2F)nc(=O)c2ccccc21	-0.61%
CCc1cc2c(=O)c(-c3nc(C)cs3)c(N)oc2c(CN2CCCCC2)c1O	2.22%
O=C1C(c2ccccc2)=C(Nc2cccc([N+](=O)[O-])c2)c2ccccc21	3.72%
O=C(Nc1ccc(-c2ccc(-c3nc4ccccc4[nH]3)s2)cc1)Nc1ccsc1	-0.46%
CN(C)CCN1CCN(CCCN2c3ccccc3Sc3ccc(C(F)(F)F)cc32)CC1	3.77%
CCCC1(NC[C@@H](O)[C@H](Cc2ccccc2)NC(=O)c2cc(NCC)cc(N3CCCCS3(=O)=O)c2)CCCC1	5.31%
CS(=O)(=O)NCCCNCc1ccc(-c2ccc(-c3nc4cc(F)ccc4[nH]3)s2)cc1	-1.55%
O=C(Nc1ccccc1)N(Cc1cccc(-c2cccc(CNCc3ccc4c(c3)OCO4)c2)c1)C1CCN(Cc2ccccc2)CC1	1.69%
O=C(Nc1ccccc1F)N(CCCn1ccnc1)Cc1csc(-c2ccc(CNCc3ccccc3)cc2)n1	0.06%
CC(C)n1cc(CN2CCCC(C(=O)Nc3cccc(-c4cc5ccccc5[nH]4)c3)C2)cn1 (stereo not given)	-0.11%
COc1ccc(CNCc2ccc(-c3ccc(-c4nc5cc(C(F)(F)F)ccc5[nH]4)cc3)cc2)cc1	1.19%
O=S(=O)(NCCN1CCCC1)c1ccc(-c2ccc(CNCc3ccc(F)cc3)cc2)cc1F	5.82%
Cc1cc2cc(NC(=O)Nc3ccnc4ccccc34)ccc2n1C	0.43%
COc1ccc2nccc([C@@H](O)CN3CCC(NCc4nc5c(cc4F)SCC(=O)N5)C(F)C3)c2c1 (stereo not given in full)	3.21%
CCCCn1c(N)c(N(Cc2ccco2)C(=O)C=Cc2cc(OC)c3c(c2)OCCO3)c(O)nc1=O	1.02%

Structure (SMILES)	inhibition
CCc1cn2c3c(cc(C(=O)N[C@@H](Cc4cccc(Cl)c4)[C@H](O)CNC4CCOCC4)cc13)N(C)S(=O)(=O)CC2	-0.33%
CCC1N=C(N)N=C(N)N1OCc1ccc(Cl)c(Cl)c1 (stereo not given)	0.09%
CC1(C)NC(N)=NC(=N)N1OCc1cccs1	7.52%
Cc1cc(NC(=O)c2cccs2)ccc1OC1CCN(Cc2ccc(C#N)cc2)CC1	1.49%
COc1ccc(C=CC(=O)NC(=O)c2ccccc2OC(=O)c2ccccc2)cc1OC	2.16%
COc1ccc2nc(C)cc(N/N=C/c3ccccc3[N+](=O)[O-])c2c1	2.99%
CCCCc1ccc(Cc2cnc3nc(N)nc(N)c3c2C)cc1	23%
CN1CCC(NCCS(=O)(=O)c2cccc(Nc3ccc(-c4cccc(F)c4)cn3)c2)CC1	0.91%
COc1cc(OC)c(NC(=O)COc2ccc(C)cc2)cc1Cl	1.59%
CN(C)S(=O)(=O)c1ccc(N2CCN(CCC3(c4cccc(F)c4)CCN(C(=O)C(C)(C)C)CC3)CC2)c2nonc12	8.17%
O=C(Nc1ccc(Cl)cn1)c1sc2ccccc2c1O	3.43%
CCN(CC)CCN(Cc1ccc(-c2ccc(C(F)(F)F)cc2)cc1)C(=O)Cn1c(SCc2ccc(F)cc2)nc(=O)c2sccc21	2.81%
CC1(C)NC(N)=NC(=N)N1OCCNCc1ccc(Cl)cc1	4.01%
CCOc1ccc(N2C(N)=NC(N)=NC2(C)C)cc1	3.86%
COc1ccc2nccc([C@@H](O)CN3CCC(NCc4cc5c(cc4F)SCC(=O)N5)CC3)c2n1	7.72%
Cn1c(=N)n(CC(=O)OCc2ccc(OCc3ccccc3)cc2)c2ccccc21	2.29%
Cc1nnsc1C(=O)Nc1ccc(-c2cccc(-c3nc4cc(F)ccc4[nH]3)c2)cc1	1.3%
C=CCOC(=O)N1CCC(CNCc2cccc(-c3ccc(-c4nc5cc(C(F)(F)F)ccc5[nH]4)cc3)c2)C1 (stereo not given)	2.5%
CN(C)c1ccc(C(c2ccc(N(C)C)cc2)c2cc([N+](=O)[O-])ccc2Cl)cc1	0.82%
CCCCCC(C)N/C(=N/c1cccc(Cl)c1Cl)Nc1ccc(C#N)cc1O (stereo not given)	4.59%
